# From PubChem BioAssay AID588342 (National Center for Advancing Translational Sciences (NCATS), 2011)
# About 25,000 (6.9%) of roughly 360,000 compounds were called active. Roughly 9% stayed inconclusive and do not appear here. The call rests on the fitted dose curve; in most records, active means well fitted inhibition curve with a large enough effect; inconclusive means small, poorly fitted or top-dose-only effect; inactive means flat fitted curve, though single readings scatter. The full list was thinned out, with actives kept by preference.
# Molecular target: Luciferin 4-monooxygenase (Photinus pyralis) (UniProt P08659)
# Assay: qHTS profiling assay for firefly luciferase inhibitor/activator using purifed enzyme and Km concentrations of substrates (counterscreen for miR-21 project); further: nearly all actives have a fitted effect of over 55% in size;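 on activity change, negative = inhibition: plate controls were vehicle for no effect and reference inhibitor for full effect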
# Settings: purified FLuc, luminescence inhibition; series mostly up to 57.5 µM; activity change, negative = inhibition: at the top concentration
# In short: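 Biochemical qHTS of compounds, final roughly 60 µM downward over six points, against 10 nM purified firefly luciferase using Km concentrations of substrates (10 uM D-luciferin, 10 uM ATP) in Tris acetate pH 7.5 buffer; luminescence output.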
# Potency means the concentration at half of the fitted maximal effect.
# Sequence of Luciferin 4-monooxygenase (Photinus pyralis) (P08659 whole entry, looked up): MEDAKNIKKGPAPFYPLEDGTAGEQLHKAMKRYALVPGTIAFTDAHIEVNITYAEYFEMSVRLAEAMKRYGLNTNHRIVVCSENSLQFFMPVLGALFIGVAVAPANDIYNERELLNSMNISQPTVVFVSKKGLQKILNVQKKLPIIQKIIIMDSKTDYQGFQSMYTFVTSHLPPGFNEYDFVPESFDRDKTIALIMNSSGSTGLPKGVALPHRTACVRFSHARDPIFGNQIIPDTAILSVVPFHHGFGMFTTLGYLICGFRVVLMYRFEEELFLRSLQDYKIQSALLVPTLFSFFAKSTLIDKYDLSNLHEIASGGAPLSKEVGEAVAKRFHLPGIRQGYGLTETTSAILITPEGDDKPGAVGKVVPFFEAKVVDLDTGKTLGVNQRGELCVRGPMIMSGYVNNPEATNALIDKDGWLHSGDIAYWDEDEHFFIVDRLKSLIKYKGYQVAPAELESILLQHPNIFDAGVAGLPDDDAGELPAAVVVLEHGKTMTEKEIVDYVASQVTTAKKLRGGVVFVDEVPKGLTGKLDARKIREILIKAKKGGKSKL
Compound,"activity change, negative = inhibition",Potency
COCCCNC(=O)c1ccc2c(c1)ncn2-c1ccccc1OC,-6.89% (inactive),
O=C(CSc1nnc(-c2ccc(NS(=O)(=O)c3ccccc3)cc2)o1)NCC1CCCO1 (stereo not given),-1.96% (inactive),
COc1ccccc1-c1nc(C(F)(F)F)c(OC)o1,5.71% (inactive),
CCOc1ccc2nc(/N=C/c3nc(-c4ccccc4)oc3O)sc2c1,2.17% (inactive),
CCn1c(=O)n(CC)c2cc(N3CCCC3)c(NC(=O)c3ccccc3Br)cc21,3.02% (inactive),
CCOc1ccc(NC(=O)c2cccc3c2C(=O)N(CC2CCCO2)C3)cc1 (stereo not given),,8.49 µM (active)
CCCc1cc(=O)oc2c(C)c(OCC(=O)Nc3ccccn3)ccc12,,1.69 µM (active)
COC(=O)c1ccc(N2CCOCC2)c(NC(=O)c2ccc3c(c2)OCCO3)c1,0.934% (inactive),
COc1ccc(C2=CC(c3ccccc3Cl)n3nc(-c4ccc(Cl)cc4)nc3N2)cc1 (stereo not given),-4.89% (inactive),
Cc1c(C(=O)NCc2ccccc2)cnn1-c1ccccc1,-24.9% (inactive),
Cc1ccc(/C=N/NC(=O)C(NC(=O)c2ccccc2)c2n[nH]c(=O)c3ccccc23)cc1 (stereo not given),,19 µM (active)
Oc1c(CN2CCCC2)cc(COCc2ccccc2)c2cccnc12,1.01% (inactive),
CCCN1Cc2cccc(C(=O)Nc3ccc(S(=O)(=O)N4CCCCCC4)cc3)c2C1=O,-0.216% (inactive),
CSc1ccccc1-c1nnc(-c2ccc(Cl)cc2)o1,,5.36 µM (active)
COc1ccc(CSc2nnnn2-c2ccc(C(=O)O)cc2)cc1,0.195% (inactive),
CC(=O)Nc1ccc(NC(=O)c2ccc3c(c2)C(=O)N(c2ccccc2C)C3=O)cc1,-1.2% (inactive),
Cc1csc2nc(COC(=O)c3ccc(NC(=O)COc4ccccc4F)cc3)cc(=O)n12,1.55% (inactive),
CC(C)Cc1nnc(NC(=O)CCc2ccccc2)s1,-15.7% (inactive),
CC(=O)COc1ccc2c(-c3ccccc3)cc(=O)oc2c1,,16.9 µM (active)
COc1ccc(NC(=O)CCCNC(=O)Cn2cnc3sc4c(c3c2=O)CCCC4)cc1OC,1.63% (inactive),
COc1cccc(CN2CCc3nc(SCC(=O)Nc4ccccc4)[nH]c(=O)c3C2)c1,2.41% (inactive),
CN(C)c1nc(N)nc(Cn2nnc(-c3ccc(C(F)(F)F)cc3)n2)n1,-0.922% (inactive),
CCN(CC)C(=O)c1nc[nH]c1C(=O)N(C)Cc1ccccc1,-1.26% (inactive),
NC(=O)c1c(Nc2nc3c(F)cccc3s2)sc2c1CCCC2,-11.7% (inactive),
COc1cc(/C=C2/C(=O)NN(c3ccc(F)cc3)C2=O)cc([N+](=O)[O-])c1O,,26.9 µM (active)

Compound,"activity change, negative = inhibition",Potency
CCOc1ccccc1C1CC(c2cccc(NS(C)(=O)=O)c2)=NN1C(=O)c1ccccc1 (stereo not given),-1.5% (inactive),
COc1ccc(OCCCC(=O)NCCc2ccccc2)cc1,2.74% (inactive),
COC1=C(N2CCOCC2)C(=O)c2ccccc2C1=O,-3.41% (inactive),
CCc1nccn1S(=O)(=O)c1cc(Br)ccc1Br,-10.3% (inactive),
CN(C(=O)CN1C(=O)S/C(=C\c2ccccc2F)C1=O)C1CCS(=O)(=O)C1 (stereo not given),-13.4% (inactive),
CC(C)CNC(=O)COC(=O)/C=C/c1ccccc1[N+](=O)[O-],-0.249% (inactive),
CC(=O)OCc1cc2cc(C)ccc2[nH]c1=O,0.564% (inactive),
CC(O)c1ccc(OCCN(C)c2ccccn2)cc1 (stereo not given),,15.1 µM (active)
O=C(Nc1ccc(NC(=O)c2ccco2)c(Cl)c1)c1cccc([N+](=O)[O-])c1,1.09% (inactive),
CCOCCCn1c(SCC(=O)Nc2ccc(CC)cc2)nc2ccccc2c1=O,-1.15% (inactive),
CCCCc1ccc(NC(=O)CN2C(=O)NC(Cc3ccccc3)C2=O)cc1 (stereo not given),1.04% (inactive),
O=C(Cc1ccccc1)Nc1sc2c(c1C(=O)Nc1ccc(Br)cc1)CCC2,-3.93% (inactive),
N#Cc1nc(-c2cccc3ccccc23)oc1N,-11.7% (inactive),
NS(=O)(=O)c1ccc(Nc2nc(-c3ccccc3)cs2)cc1,,21.3 µM (active)
COc1ccc(CN2C(=O)C(NC(=O)c3cccc(C)c3)(C(F)(F)F)N=C2c2ccccc2)cc1 (stereo not given),-14% (inactive),
CCOc1ccc(N2CC(c3nc4ccccc4n3CCOc3ccc(OC)cc3)CC2=O)cc1 (stereo not given),-3.28% (inactive),
O=C1c2ccccc2C(=O)N1CCC#Cc1ccc2cc(C3(O)CCCCC3)oc(=O)c2c1,1.37% (inactive),
COc1ccc(N2C(=O)NC(NS(=O)(=O)c3ccc(Cl)cc3)(C(F)(F)F)C2=O)cc1 (stereo not given),6.14% (inactive),
COC(=O)c1cc(OC)c(OC)cc1NC(=O)CSc1ccc(C)cc1,0.552% (inactive),
Cc1ccc(Nc2nc(-c3ccc(O)cc3O)cs2)nc1,,2.39 µM (active)
Cc1cc2nc(-c3ccc(NC(=O)c4cc5ccccc5o4)cc3)oc2cc1C,,23.9 µM (active)
C=CCNC(=O)c1ccccc1NC(=O)c1ccc(Cl)c(S(=O)(=O)Nc2cccc(C)c2C)c1,3.15% (inactive),
CC(OC(=O)CN1C(=O)c2ccccc2C1=O)C(=O)c1ccccc1 (stereo not given),0.618% (inactive),
COc1cc2c(cc1OC)CN(CC(=O)Nc1ccc(F)cc1)CC2,1.97% (inactive),
O=S(=O)(NC1CC1)c1ccc(F)c(F)c1,-2.04% (inactive),

Compound,"activity change, negative = inhibition",Potency
COc1ccccc1-c1sc2ccccc2c1-c1ccc(C(C)=O)cc1,,15.1 µM (active)
C/C(=N\NC(=O)CC(C)C)c1c(C(F)(F)F)[nH]n(-c2nc3ccccc3s2)c1=O,,5.36 µM (active)
CCc1ccc(NC(=O)c2cc(S(=O)(=O)NC3CCCCCC3)ccc2F)cc1,-8.51% (inactive),
O=C(Nc1c(Cl)cccc1Cl)C1CCC1,2.13% (inactive),
CCc1ccc(S(=O)(=O)n2ccnc2)cc1,-10.1% (inactive),
CCc1cc2c(cc3c(=O)n(CC(=O)NCc4cccc(Cl)c4)nc(CC)n32)s1,-3.11% (inactive),
O=C(Nc1ccc(Cl)cn1)c1ccc2c(c1)OCCO2,,1.35 µM (active)
Cc1ccnc(-n2sc3ccccc3c2=O)n1,,9.53 µM (active)
CCc1cccc(NC(=O)CN(C)S(=O)(=O)c2ccc3[nH]c4c(c3c2)CCCC4)c1,-18.7% (inactive),
Cc1nccn1CC(=O)N/N=C/c1ccc(O)c(O)c1,0.875% (inactive),
Cc1ccc(-c2nn3c(=O)cc(CN4CCN(C(=O)Nc5cccc(C(F)(F)F)c5)CC4)nc3s2)cc1,1.5% (inactive),
CCOc1ccc(C(=O)Nc2cc(OC)ccc2OC)cc1,,19 µM (active)
CCOC(=O)c1cc2c(=O)n3ccccc3nc2n(CCCOC)c1=NC(=O)C(C)Oc1ccccc1 (stereo not given),1.01% (inactive),
CCCC(NCC(=O)Nc1ccccc1C(=O)NC1CC1)c1ccccc1 (stereo not given),-1.4% (inactive),
Cc1nn(-c2ccc([N+](=O)[O-])cc2)c(N)c1-c1ccccc1,,7.57 µM (active)
CCOC(=O)N1CCN(C(=O)CNC(=O)Cc2ccc(Cl)cc2)CC1,2.66% (inactive),
CCOc1cccc(/C=N/N2C(=O)CSC2=S)c1O,,21.3 µM (active)
Cc1ccc(N(C(=O)Cc2cccs2)C(C(=O)NCC2CCCO2)c2ccncc2)cc1 (stereo not given),,16.9 µM (active)
Oc1ccc(N=Cc2sc3ccccc3c2Cl)cc1,,5.36 µM (active)
Cc1ccc(S(=O)(=O)NCCNC(C)c2ccc(Br)cc2)cc1 (stereo not given),0.553% (inactive),
CSc1ccccc1NC(=O)c1cc(Cl)sc1Cl,-13.3% (inactive),
COc1ccc(Cl)cc1NC(=O)c1sc2nc3c(cc2c1N)CN(C)CC3,-1.38% (inactive),
c1ccc(-n2ncc3c(N4CCCC4)ncnc32)cc1,,4.26 µM (active)
CC(C)NS(=O)(=O)c1ccc(NC(=O)C2CCCCC2)cc1,3.94% (inactive),
Cc1ccc(C(=O)NNC(=O)c2cc3cc4ccccc4nc3s2)cc1,2.41% (inactive),

Compound,"activity change, negative = inhibition",Potency
CCOC(=O)C1CCN(c2nc3c(S(=O)(=O)c4ccc(CC)cc4)nnn3c3ccc(Cl)cc23)CC1,-1.37% (inactive),
CCOC(=O)c1c(-c2ccc(C)cc2)csc1/N=C(\C)C1=C(O)c2ccccc2C1=O,,2.69 µM (active)
CCCCc1nn2c(=O)cc(COC(=O)c3ccccc3NC(=O)C(C)(C)C)nc2s1,-3.42% (inactive),
CCOc1ccc(NC(=O)CCc2c(C)nn(-c3ccc(N4CCCC4)nn3)c2C)cc1,-15.8% (inactive),
CCCn1c(=O)c(-c2ccccc2)c(O)c2ccccc21,3.5% (inactive),
Cc1cccc(C(=O)N2CCC(c3nc4ccccc4s3)CC2)c1,-2.17% (inactive),
CCc1ccccc1NC(=O)CSc1nnc(-c2ccccc2)c(-c2ccccc2)n1,-4.53% (inactive),
CC(C)CCNC(=O)CSc1nc2ccccc2nc1Cc1ccc(Cl)cc1,-4.71% (inactive),
O=C(O)/C=C\C(=O)Nc1ccc(OCc2ccccc2)cc1,,19 µM (active)
Cc1cc(-c2ccc(C)c(S(=O)(=O)N3c4ccccc4CC3C)c2)on1 (stereo not given),3.15% (inactive),
Cc1cccc(-c2noc(CCC(=O)NC3CCCC3)n2)c1,-9.98% (inactive),
Cc1nn(CC(=O)N/N=C/c2ccc(F)cc2)c(C)c1[N+](=O)[O-],-0.587% (inactive),
Cc1ccc(CSc2ccc(S(=O)(=O)N3CCCCC3)cn2)cc1,4.03% (inactive),
COc1cc(/C=N/NC(=O)Nc2ccccc2)ccc1OCCOc1ccccc1C,3.18% (inactive),
COc1ccc(OC)c(CNC(=O)Cn2nc(C)c3c(C)n(-c4ccccc4)nc3c2=O)c1,-2.53% (inactive),
O=C(Cc1c[nH]c2ccccc12)N/N=C/c1cccc(F)c1,-15.3% (inactive),
Nc1ccccc1SC(C[N+](=O)[O-])c1ccccc1 (stereo not given),,10.7 µM (active)
Cc1cc(C(=O)OCC(=O)Nc2ccccc2Cl)c(C)o1,-19.8% (inactive),
Cc1ccc(-n2nc3c(c2NC(=O)c2ccc4c(c2)OCO4)CSC3)c(C)c1,0.872% (inactive),
Cc1ccc(S(=O)(=O)NNC(=S)NC(C)(C)C)cc1,1.48% (inactive),
CCOC(=O)c1c(C)[nH]c(C)c1S(=O)(=O)N1CCCC(C(=O)NCc2ccccc2Cl)C1 (stereo not given),-8.43% (inactive),
O=C(OCC(=O)N1CCCC1)c1ccco1,4.45% (inactive),
COc1ccccc1N1CCN(CCCNC(=O)c2cnn(-c3ccccc3Cl)c2C2CCN(C(=O)OC(C)(C)C)CC2)CC1,-6.1% (inactive),
CCCNc1ncnc2c1c(-c1ccccc1)cn2-c1ccc(OCC)cc1,-5.23% (inactive),
CCOC(=O)N1CCN(C(=O)COc2ccc3oc4c(c3c2)CCCC4)CC1,-16.5% (inactive),
